Compound activity: PubChem, National Center for Advancing Translational Sciences (NCATS)
KB-V1 MDR tox = qHTS assay for MDR1-selective chemotherapeutics: Primary screen using the drug-selected MDR subline cells KB-V1 | AID 1347076, 2019 | actives 3.4% (n = 400,000) | KB-V1 MDR cells viability, CellTiter-Glo, 72 h | Potency, µM (doses to about 46.1 µM), usual class: cytotoxic; note: nearly all actives have a fitted effect of over 60% in size
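Luminescent ATP read-out (CellTiter-Glo, 10 min) measures survival of drug-selected KB-V1 MDR cells after 72 h, 37 degrees C compound exposure. Medium: phenol-red-free DMEM, 10% FBS. Values from fitted concentration-response curves.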
TDP1 cell CPT = qHTS for Inhibitors of human tyrosyl-DNA phosphodiesterase 1 (TDP1): qHTS in cells in presence of CPT; chicken DT40 Tdp1-/-;hTDP1 cells + 20 nM CPT, ATP luminescence, 48 h; Potency, µM (highest dose often 46.2 µM), hits mostly inhibitors; actives 12% (n = 420,000); note: nearly all actives have a fitted effect of over 55% in size
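Cell growth measured by CellTiter-Glo luminescence after a minimum 48 h, 37 C compound exposure with 20 nM CPT in Tdp1-knockout DT40 cells stably expressing hTDP1, seeded 400/well; qHTS titration format.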
HT1080NT lethal = qHTS for induction of synthetic lethality in tumor cells producing 2HG: qHTS for the HT-1080-NT fibrosarcoma cell line | actives 1.6% (n = 360,000) | HT-1080-NT fibrosarcoma viability, CellTiter-Glo ATP luminescence, 48 h | Potency, µM (doses to about 46.1 µM), actives largely listed as cytotoxic;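 note: NT is the 2HG producing partner of a matched IDH1 knockdown line; nearly all actives have a fitted effect of over 55% in size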
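Viability of the 2HG-overproducing fibrosarcoma line after 48 hours of compound exposure at 37 degrees C was determined by luminescence with CellTiter-Glo, and concentration-effect curves were then fitted and categorized.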
KB-3-1 tox = qHTS assay for MDR1-selective chemotherapeutics: Primary screen using the parental adenocarcinoma cell KB-3-1; KB-3-1 viability, CellTiter-Glo ATP luminescence, 72 h; Potency, µM (top dose mostly 46.1 µM), usual class: cytotoxic; actives 1.4% (n = 400,000); AID 1347075, 2019; note: nearly all actives have a fitted effect of over 60% in size
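Multi-concentration cytotoxicity screen in KB-3-1 cells grown in DMEM lacking phenol red with 10% FBS. After 72 h at 37 °C with compound, ATP-dependent luminescence was recorded.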
DT40 TDP1 no CPT = qHTS for Inhibitors of human tyrosyl-DNA phosphodiesterase 1 (TDP1): qHTS in cells in absence of CPT | DT40 Tdp1-/- hTDP1 cells, no CPT, ATP luminescence, 48 h | Potency, µM (highest dose often 46.2 µM), usual class: inhibitors | actives 15% (n = 420,000) | AID 686978, 2013; note: nearly all actives have a fitted effect of over 55% in size
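DT40 Tdp1-/-;hTDP1 cells, no CPT (DMSO vehicle only), 400 cells/well; compounds pin-transferred; ≥48 hr, 37 °C; CellTiter-Glo 30 min RT dark, luminescence read.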
HT1080 IDH1KD tx = qHTS for induction of synthetic lethality in tumor cells producing 2HG: qHTS for the HT-1080-IDH1KD cell line; HT-1080 IDH1 knockdown viability, ATP luminescence, 48 h; AID 686971, 2013; Potency, µM (titrated, usually from 46.1 µM), hits mostly cytotoxic; actives 2% (n = 360,000)
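Luminescent ATP read-out (CellTiter-Glo, 10 min at room temperature) after 48 h compound exposure at 37 °C gave viability of IDH1-knockdown HT-1080 cells. Activity was normalised to DMSO and cell-free wells, then fitted as concentration-response curves.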
Hits are given with their value; 0 = inactive; ? = inconclusive; - = no result shown; [ ] = remark or other dose. Only some compounds are listed: those with a hit (about 19% of all), similar ones and a draw of the others. Calls come from the whole dose curve; as a rule, active = well fitted curve in the direction sought with a large enough effect; inconclusive = small, poorly fitted or top-dose-only effect, or another doubt; inactive = no such curve, though single readings can be large; an effect the other way counts as inactive or inconclusive.

SMILES	KB-V1 MDR tox	TDP1 cell CPT	HT1080NT lethal	KB-3-1 tox	DT40 TDP1 no CPT	HT1080 IDH1KD tx
CCOC(=O)C(NC(=O)c1ccccc1)C(C)(C)SCc1ccccc1 (configuration not stated)	-	?	0	-	?	0
CCCC(C(=O)Nc1ccc(S(=O)(=O)N2CCCC2)cc1)c1ccccc1 (configuration not stated)	?	20.6µM	0	0	?	0
COc1cccc(C(=O)N2CCC[C@H]2C(=O)N2CCC[C@H]2C(=O)N(C)Cc2ccccc2)c1	0	0	0	0	0	0
Cc1ccccc1-c1noc(-c2ccccc2C(=O)NCC2CCCO2)n1 (configuration not stated)	0	?	0	0	18µM	0
Cc1ccc(CN2CC(N3CCCC3)CS2(=O)=O)cc1 (configuration not stated)	0	0	0	0	0	0
Cc1noc(C)c1-c1ccc2ncnc(NCc3cccs3)c2c1	-	12µM	-	-	23µM	-
Cc1ccc(-c2cnc(NCc3c(F)cccc3Cl)n2C)cc1	0	15µM	-	0	23µM	-
CC(=O)Nc1ccc(S(=O)(=O)Nc2nc(C)nc3sc(C)c(C)c23)cc1	?	0	0	0	0	0
COCCn1c(SCC(=O)N2CCc3ccccc3C2)nc2cc(Cl)ccc2c1=O	1.84µM	?	0	?	14.6µM	0
CCN(CC)S(=O)(=O)c1cc(-c2nnc(-c3ccc(Br)cc3)o2)ccc1Br	?	15µM	0	0	9.2µM	0[9.24 µM]
O=C(CCn1c(=O)oc2ccccc21)N(Cc1ccccc1)c1ccccc1	0	?	0	0	?	0
CS(=O)(=O)N1CCCCC1c1cc(C(=O)Nc2cccc3c2CCCC3)no1 (configuration not stated)	0	15µM	0	0	9.2µM	0
COc1ccc(C(=O)CC(=O)C(=O)Nc2ccc(C)cc2Cl)cc1	0	?	0	0	16.4µM	0
CC1(c2ccc([N+](=O)[O-])cc2)Nc2ccccc2S1 (configuration not stated)	0	?	?	0	0	20.6µM
O=C(CSc1cn(CC(=O)N2CCCCC2)c2ccccc12)NCc1ccccc1Cl	-	23µM	-	-	?	-
Cn1c(N/N=C/c2c[nH]c3ccccc23)nc2ccccc21	0	?	?	?	?	?
CCOC(=O)c1[nH]c2ccc(F)cc2c1NC(=O)C(C)N1CCc2cc(OC)c(OC)cc2C1 (configuration not stated)	?	?	?	16µM	?	16µM
COc1cc(OC)cc(C(=O)Nc2cc(-c3nc4cc(Cl)ccc4o3)ccc2Cl)c1	0	-	-	?	-	-
CCCn1c(C2CCCN2c2nc(C)cs2)nc2cc(Cl)c(Cl)cc21 (configuration not stated)	0	?	0	0	?	0
COc1cccc(N(CC(=O)NCCSc2ccccc2)S(C)(=O)=O)c1	0	0	0	0	0	0
CCC1CN(Cc2cn[nH]c2-c2ccccc2)Cc2cc(OC)ccc2O1 (configuration not stated)	-	0[9.04 µM]	-	-	18.4µM	-
COc1cc(CN2CCC(n3nccc3NC(=O)c3ccccc3OC)CC2)ccc1F	?	?	0	0	?	0
CCCS(=O)(=O)c1c(S(=O)(=O)CCC)c2c(C)cccn2c1C(=O)OC	?	13µM	0	0	13µM	0
O=C(CCc1nnc(Cc2ccc(-c3ccccc3)cc2)o1)NCCc1cccnc1	0	?	0	0	18.4µM	0
NC(N)=N/N=C/c1ccc(OCc2ccc(Cl)cc2)cc1	20.6µM	20.6µM	15.8µM	0	?	?
SMILES	KB-V1 MDR tox	TDP1 cell CPT	HT1080NT lethal	KB-3-1 tox	DT40 TDP1 no CPT	HT1080 IDH1KD tx
Cc1cc(C(=O)COC(=O)c2ccco2)c(C)n1Cc1ccco1	0	?	0	0	0	0
CCCCNC(=O)C[C@@H]1C[C@@]2(C(=O)OC)CCCCC=C2N(CCc2ccc(OC)c(OC)c2)C1=O	?	?	0	0	23µM	0
Cc1ccc(CCNC(=O)CCCn2nc(C)c3c(C)n(-c4ccccc4)nc3c2=O)cc1	0	21µM	-	0	21µM	-
CC(C)NC(=O)/C(C#N)=C/c1cccc(NC(=O)c2ccccc2Cl)c1	?	?	?	0	14.6µM	?
CC1CCC(NC(=O)C(Cc2ccccc2)n2cccc2)CC1 (configuration not stated)	0	?	0	0	?	0
COc1ccc(CNc2ccccc2SC)cc1OC	?	?	0	0	?	0
CC1(Cc2ccccc2Cl)C(=O)Nc2c(Cl)cccc21 (configuration not stated)	0	29µM	0	0	?	0
COc1ccc(-c2nc3ccc(NC(=O)CO)cc3c(=O)n2Cc2cccc(Cl)c2)cc1COc1ccc(NC(C)=O)cc1	-	11µM	?	-	13µM	?
OC(c1cccc(Cl)c1)c1ncc(-c2ccc3ccccc3c2)[nH]1 (configuration not stated)	0	?	0	0	?	?
CCC(=O)N=c1sc2cc([N+](=O)[O-])ccc2n1CCOC	0	0	0	0	?	0
COc1ccc(-n2ncc3c(NCCCOC(C)C)ncnc32)cc1	0	?	-	0	?	-
COc1cccc(CNC(=O)Cn2c(SCC(=O)Nc3ccc(C)c(C)c3)nc3ccccc32)c1	?	?	-	0	?	-
CCCN(C(=O)CCc1nc(-c2ccc(C)cc2)no1)c1ccc(OCC)cc1	0	16µM	-	0	?	-
COc1ccc(C(=O)NNC(=O)C(=O)Nc2ccc(C)c(Cl)c2)cc1	0	23.1µM	0	0	?	0
Cc1ccc(OCCOCCn2c(-c3ccc(Cl)cc3)nc3ccccc3c2=O)cc1	0	0	-	0	0	-
COc1ccc(C(=O)N2CCCC(c3nc(SCc4ccccn4)ncc3C)C2)cc1F (configuration not stated)	-	9.2µM	-	-	7.3µM	-
COc1cccc(NC(=O)c2nc(SC)ncc2Cl)c1	?	?	0	0	?	0
CCOC(=O)[C@]12CCCC=C1N(CCc1ccc(OC)c(OC)c1)C(=O)[C@H](CC(=O)N1CCSCC1)C2	?	16µM	0	0	?	0
CCOC(=O)[C@H]1[C@H]2COc3cc(OC)ccc3[C@@H]2N2C(=O)c3c(C)cc(C)cc3NC(=O)[C@@]12C	0	?	0	0	?	0
